biological target: AgAbp1; experiment: SPOT peptide array binding signal intensity (averaged, normalized) (arbitrary units (background-subtracted, floor 0; scale differs between SH3 domains)); higher = stronger binding of the SH3 domain to the peptide
Method in brief: (§1)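 Binding signal refers to normalized, background-subtracted spot intensity averaged over replicates, expressed in arbitrary units that differ between domains. GST-fused SH3 domains from four yeast species were incubated at 10 μg/ml overnight at 4°C on cellulose membranes of synthetic 15-mer peptides with cysteines replaced by serines. Bound protein was detected with anti-GST antibody, an HRP anti-mouse secondary and luminol, and quantified with Genespotter.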

Row | Binder | SPOT peptide array binding signal intensity
1 | DKSRPPRPPPKPLHL | 1130

biological target: AgBbc1; experiment: as above
Method in brief: as §1

Row | Binder | SPOT peptide array binding signal intensity
2 | DKSRPPRPPPKPLHL | 193

biological target: AgBem1-D1; experiment: as above
Method in brief: as §1

Row | Binder | SPOT peptide array binding signal intensity
3 | DKSRPPRPPPKPLHL | ≤ 0

biological target: AgBzz1-D1; experiment: as above
Method in brief: as §1

Row | Binder | SPOT peptide array binding signal intensity
4 | DKSRPPRPPPKPLHL | 256

biological target: AgBzz1-D2; experiment: as above
Method in brief: as §1

Row | Binder | SPOT peptide array binding signal intensity
5 | DKSRPPRPPPKPLHL | 134

biological target: AgCyk3; experiment: as above
Method in brief: as §1

Row | Binder | SPOT peptide array binding signal intensity
6 | DKSRPPRPPPKPLHL | ≤ 0

biological target: AgFus1; experiment: as above
Method in brief: as §1

Row | Binder | SPOT peptide array binding signal intensity
7 | DKSRPPRPPPKPLHL | 0.5

biological target: AgHof1; experiment: as above
Method in brief: as §1

Row | Binder | SPOT peptide array binding signal intensity
8 | DKSRPPRPPPKPLHL | 14.2

biological target: AgHse1; experiment: as above
Method in brief: as §1

Row | Binder | SPOT peptide array binding signal intensity
9 | DKSRPPRPPPKPLHL | ≤ 0

biological target: AgLsb1; experiment: as above
Method in brief: as §1

Row | Binder | SPOT peptide array binding signal intensity
10 | DKSRPPRPPPKPLHL | 1.5

biological target: AgLsb4; experiment: as above
Method in brief: as §1

Row | Binder | SPOT peptide array binding signal intensity
11 | DKSRPPRPPPKPLHL | 15

biological target: AgMyo5; experiment: as above
Method in brief: as §1

Row | Binder | SPOT peptide array binding signal intensity
12 | DKSRPPRPPPKPLHL | 62.2

biological target: AgNbp2; experiment: as above
Method in brief: as §1

Row | Binder | SPOT peptide array binding signal intensity
13 | DKSRPPRPPPKPLHL | 62.5

biological target: AgRvs167; experiment: as above
Method in brief: as §1

Row | Binder | SPOT peptide array binding signal intensity
14 | DKSRPPRPPPKPLHL | 1.33

biological target: AgSho1; experiment: as above
Method in brief: as §1

Row | Binder | SPOT peptide array binding signal intensity
15 | DKSRPPRPPPKPLHL | 250

biological target: AgSla1-D1-D2; experiment: as above
Method in brief: as §1

Row | Binder | SPOT peptide array binding signal intensity
16 | DKSRPPRPPPKPLHL | ≤ 0

biological target: AgSla1-D3; experiment: as above
Method in brief: as §1

Row | Binder | SPOT peptide array binding signal intensity
17 | DKSRPPRPPPKPLHL | 9

biological target: CaAbp1-D1; experiment: as above
Method in brief: as §1

Row | Binder | SPOT peptide array binding signal intensity
18 | DKSRPPRPPPKPLHL | 782

biological target: CaAbp1-D2; experiment: as above
Method in brief: as §1

Row | Binder | SPOT peptide array binding signal intensity
19 | DKSRPPRPPPKPLHL | 1940

biological target: CaBbc1; experiment: as above
Method in brief: as §1

Row | Binder | SPOT peptide array binding signal intensity
20 | DKSRPPRPPPKPLHL | 334

biological target: CaBem1-D1; experiment: as above
Method in brief: as §1

Row | Binder | SPOT peptide array binding signal intensity
21 | DKSRPPRPPPKPLHL | 120

biological target: CaBzz1-D1; experiment: as above
Method in brief: as §1

Row | Binder | SPOT peptide array binding signal intensity
22 | DKSRPPRPPPKPLHL | 2800

biological target: CaBzz1-D2; experiment: as above
Method in brief: as §1

Row | Binder | SPOT peptide array binding signal intensity
23 | DKSRPPRPPPKPLHL | 578

biological target: CaCyk3; experiment: as above
Method in brief: as §1

Row | Binder | SPOT peptide array binding signal intensity
24 | DKSRPPRPPPKPLHL | 34.5

biological target: CaFus1; experiment: as above
Method in brief: as §1

Row | Binder | SPOT peptide array binding signal intensity
25 | DKSRPPRPPPKPLHL | ≤ 0

biological target: CaHof1; experiment: as above
Method in brief: as §1

Row | Binder | SPOT peptide array binding signal intensity
26 | DKSRPPRPPPKPLHL | 0.5

biological target: CaHse1; experiment: as above
Method in brief: as §1

Row | Binder | SPOT peptide array binding signal intensity
27 | DKSRPPRPPPKPLHL | 63.2

biological target: CaLsb1; experiment: as above
Method in brief: as §1

Row | Binder | SPOT peptide array binding signal intensity
28 | DKSRPPRPPPKPLHL | ≤ 0

biological target: CaLsb4; experiment: as above
Method in brief: as §1

Row | Binder | SPOT peptide array binding signal intensity
29 | DKSRPPRPPPKPLHL | 471

biological target: CaMyo5; experiment: as above
Method in brief: as §1

Row | Binder | SPOT peptide array binding signal intensity
30 | DKSRPPRPPPKPLHL | 0.5

biological target: CaNbp2; experiment: as above
Method in brief: as §1

Row | Binder | SPOT peptide array binding signal intensity
31 | DKSRPPRPPPKPLHL | 56

biological target: CaRvs167; experiment: as above
Method in brief: as §1

Row | Binder | SPOT peptide array binding signal intensity
32 | DKSRPPRPPPKPLHL | 5.33

biological target: CaRvs167-3; experiment: as above
Method in brief: as §1

Row | Binder | SPOT peptide array binding signal intensity
33 | DKSRPPRPPPKPLHL | 2

biological target: CaSho1; experiment: as above
Method in brief: as §1

Row | Binder | SPOT peptide array binding signal intensity
34 | DKSRPPRPPPKPLHL | 5.5

biological target: CaSla1-D1-D2; experiment: as above
Method in brief: as §1

Row | Binder | SPOT peptide array binding signal intensity
35 | DKSRPPRPPPKPLHL | 458

biological target: CaSla1-D3; experiment: as above
Method in brief: as §1

Row | Binder | SPOT peptide array binding signal intensity
36 | DKSRPPRPPPKPLHL | 14.2

biological target: ScAbp1; experiment: as above
Method in brief: as §1

Row | Binder | SPOT peptide array binding signal intensity
37 | DKSRPPRPPPKPLHL | 516

biological target: ScBbc1; experiment: as above
Method in brief: as §1

Row | Binder | SPOT peptide array binding signal intensity
38 | DKSRPPRPPPKPLHL | 14.5

biological target: ScBem1-D1; experiment: as above
Method in brief: as §1

Row | Binder | SPOT peptide array binding signal intensity
39 | DKSRPPRPPPKPLHL | ≤ 0

biological target: ScBzz1-D1; experiment: as above
Method in brief: as §1

Row | Binder | SPOT peptide array binding signal intensity
40 | DKSRPPRPPPKPLHL | 118

biological target: ScBzz1-D2; experiment: as above
Method in brief: as §1

Row | Binder | SPOT peptide array binding signal intensity
41 | DKSRPPRPPPKPLHL | 3

biological target: ScCyk3; experiment: as above
Method in brief: as §1

Row | Binder | SPOT peptide array binding signal intensity
42 | DKSRPPRPPPKPLHL | ≤ 0

biological target: ScFus1; experiment: as above
Method in brief: as §1

Row | Binder | SPOT peptide array binding signal intensity
43 | DKSRPPRPPPKPLHL | ≤ 0

biological target: ScHof1; experiment: as above
Method in brief: as §1

Row | Binder | SPOT peptide array binding signal intensity
44 | DKSRPPRPPPKPLHL | 0.5

biological target: ScHse1; experiment: as above
Method in brief: as §1

Row | Binder | SPOT peptide array binding signal intensity
45 | DKSRPPRPPPKPLHL | ≤ 0

biological target: ScLsb1; experiment: as above
Method in brief: as §1

Row | Binder | SPOT peptide array binding signal intensity
46 | DKSRPPRPPPKPLHL | 210

biological target: ScLsb2; experiment: as above
Method in brief: as §1

Row | Binder | SPOT peptide array binding signal intensity
47 | DKSRPPRPPPKPLHL | ≤ 0

biological target: ScLsb3; experiment: as above
Method in brief: as §1

Row | Binder | SPOT peptide array binding signal intensity
48 | DKSRPPRPPPKPLHL | 1660

biological target: ScLsb4; experiment: as above
Method in brief: as §1

Row | Binder | SPOT peptide array binding signal intensity
49 | DKSRPPRPPPKPLHL | 11

biological target: ScMyo3; experiment: as above
Method in brief: as §1

Row | Binder | SPOT peptide array binding signal intensity
50 | DKSRPPRPPPKPLHL | 170

biological target: ScMyo5; experiment: as above
Method in brief: as §1

Row | Binder | SPOT peptide array binding signal intensity
51 | DKSRPPRPPPKPLHL | 306

biological target: ScNbp2; experiment: as above
Method in brief: as §1

Row | Binder | SPOT peptide array binding signal intensity
52 | DKSRPPRPPPKPLHL | 244

biological target: ScPex13; experiment: as above
Method in brief: as §1

Row | Binder | SPOT peptide array binding signal intensity
53 | DKSRPPRPPPKPLHL | 669

biological target: ScRvs167; experiment: as above
Method in brief: as §1

Row | Binder | SPOT peptide array binding signal intensity
54 | DKSRPPRPPPKPLHL | 47.7

biological target: ScSho1; experiment: as above
Method in brief: as §1

Row | Binder | SPOT peptide array binding signal intensity
55 | DKSRPPRPPPKPLHL | 379

biological target: ScSla1-D1-D2; experiment: as above
Method in brief: as §1

Row | Binder | SPOT peptide array binding signal intensity
56 | DKSRPPRPPPKPLHL | 83

biological target: ScSla1-D3; experiment: as above
Method in brief: as §1

Row | Binder | SPOT peptide array binding signal intensity
57 | DKSRPPRPPPKPLHL | ≤ 0

biological target: SpAbp1-D1; experiment: as above
Method in brief: as §1

Row | Binder | SPOT peptide array binding signal intensity
58 | DKSRPPRPPPKPLHL | 1120

biological target: SpBbc1; experiment: as above
Method in brief: as §1

Row | Binder | SPOT peptide array binding signal intensity
59 | DKSRPPRPPPKPLHL | ≤ 0

biological target: SpBzz1-D1; experiment: as above
Method in brief: as §1

Row | Binder | SPOT peptide array binding signal intensity
60 | DKSRPPRPPPKPLHL | 684
